Among the data in PubChem BioAssay AID1259418 (Broad Institute, 2018) are max activity values, retold here.

Screen size: about 3,400 compounds; about 840 (25%) were called active. Inconclusive results (about 11%) are left out.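 How the source made its calls: active means fitted half-maximal concentration of signal decrease at or below twice the sample's top tested concentration; inconclusive means flat curve between -70 and -30 percent, or poor fit; inactive means flat within 30 percent, signal rise, or potency above limit.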 Only a sample is shown. Entries with a potency or affinity are not part of this list.

A short description of this assay: inhibitors of Toxoplasma growth in IFN-γ-primed HeLa – cell-based, ME49Luc, luciferase, 72 h, dose response (AID 1259418). To be noted: T. gondii ME49Luc in IFN-y HeLa, hits give low values, -100% = high-dose IFN-γ control wells; at 19.5 µM unless noted.
In the case of `O=C(Cc1cccc(F)c1)Nc1ccc(-c2nc(-c3ccccc3)co2)cc1`, the max activity is 16.9% [at 2.6 µM] (inactive).

As for `Cc1ccc(-c2nc(Cn3nnc(-c4nc(-c5ccc(F)cc5)no4)c3C)c(C)o2)cc1`, the max activity was 22% (inactive).

Consider `CCCC(=O)Nc1ccc(-c2nc(-c3cc(C)ccc3C)co2)cc1`, for which the max activity is -11.6% [at 1.35 µM] (inactive).

Regarding `COC[C@@H]1CCC[C@]12CN(S(=O)(=O)c1cccs1)CCO2`, the max activity was -9.83% [at 0.6 µM] (inactive).

For the molecule `COCC12CCCOC1CCN(S(=O)(=O)c1cn(C)cn1)C2` (stereo unspecified), the max activity was 18.3% (inactive).

Turning to `CCSc1ccc(-c2sc(-c3ccc(F)cc3)nc2C)nn1`, the max activity is 31.6% (inactive).

Consider `Cc1cccc(C(=O)Nc2c(C(=O)NCc3ccccn3)[nH]c3ccc(C)cc23)c1`, for which the max activity was 14.8% [at 10 µM] (inactive).

In the case of `O=C(Nc1c(C(=O)NCc2ccccn2)[nH]c2ccccc12)c1ccc(Cl)cc1`, the max activity is 9.23% [at 1.35 µM] (inactive).

With `Cc1ccc2[nH]c(C(=O)N3CCN(c4ccccn4)CC3)c(NC(=O)c3ccc(F)cc3)c2c1`, the max activity was -13.6% (inactive).

With `Cc1cccc(C(=O)Nc2c(C(=O)NCc3cccnc3)[nH]c3ccc(C)cc23)c1`, the max activity is 28.1% [at 5 µM] (inactive).

As for `Cc1ccc2[nH]c(C(=O)NCc3ccccn3)c(NC(=O)c3ccc(Cl)cc3)c2c1`, the max activity is 27.1% [at 0.35 µM] (inactive).

As to `Cc1ccc2[nH]c(C(=O)NCc3cccnc3)c(NC(=O)c3ccc(Cl)cc3)c2c1`, the max activity is -12% [at 10 µM] (inactive).

On to `Cc1ccc(C(=O)Nc2c(C(=O)NCc3ccccn3)[nH]c3ccccc23)cc1`, for which the max activity is -2.99% [at 0.35 µM] (inactive).

On to `Cc1ccc(C(=O)Nc2c(C(=O)NCc3cccnc3)[nH]c3ccc(C)cc23)cc1`, for which the max activity is 54.9% [at 2.6 µM] (inactive).

For `Cc1ccc2c(c1C)-n1cccc1C1(CCN(C(=O)Cc3cccs3)CC1)N2`, the max activity is 6.55% [at 0.16 µM] (inactive).

Take `COc1ccc(-c2nc(Nc3cccc(Cl)c3C)c3ccccc3n2)cc1`: the max activity was 25.3% (inactive).

As for `Cc1ccc(-c2coc(-c3ccc(NC(=O)Nc4cccc(Br)c4)cc3)n2)cc1`, the max activity is 22.7% [at 0.16 µM] (inactive).

Consider `Cc1ccccc1-c1noc(-c2nnn(Cc3nc(-c4cccc(Cl)c4)oc3C)c2C)n1`, for which the max activity is -11.4% [at 0.16 µM] (inactive).

As for `Cc1noc(C)c1C1CCCN1Cc1cn(C(C)C)c2ccccc12` (stereo unspecified), the max activity is 17.5% [at 10 µM] (inactive).

Take `Cc1cc(C2CCCN2Cc2cn(C(C)C)c3ccccc23)on1` (stereo unspecified): the max activity is 5.01% (inactive).

In the case of `Clc1ccc(CSc2nc(NC3CCCCC3)c3ccccc3n2)cc1`, the max activity was 26.1% [at 2.6 µM] (inactive).

For the molecule `CC(C)c1ccc(S(=O)(=O)N2CCC3(CC2)NCCN=C3NC2CCCCC2)cc1`, the max activity was 20% [at 0.16 µM] (inactive).

For `CC(C)c1ccc(S(=O)(=O)N2CCC3(CC2)NCCN=C3NC2CCCC2)cc1`, the max activity was -14.4% [at 10 µM] (inactive).

On to `CC(C)c1ccc(S(=O)(=O)N2CCC3(CC2)NCCN=C3NC2CCCCCC2)cc1`, for which the max activity was 17.1% [at 0.16 µM] (inactive).

In the case of `Cc1ccc(-c2coc(-c3ccc(NC(=O)Nc4ccc(Cl)cc4)cc3)n2)cc1`, the max activity was 13.9% [at 0.16 µM] (inactive).

As for `Cc1ccc(C)c(-c2coc(-c3ccc(NC(=O)Nc4ccc(C)c(F)c4)cc3)n2)c1`, the max activity was 15% (inactive).

For the molecule `CCc1ccccc1Nc1ncnc2c1cnn2-c1ccc(OC)cc1`, the max activity is 48.9% (inactive).

As for `Clc1ccc(-c2nc(N3CCN(c4ccccn4)CC3)c3ccccc3n2)cc1`, the max activity was -23.4% [at 1.35 µM] (inactive).

`COc1ccc(-c2nc(NCc3cccc(OC)c3)c3ccccc3n2)cc1`: the max activity is 17.2% (inactive).

On to `CCc1ccccc1NC(=O)N1CCN(Cc2nc(-c3ccc(C)cc3)oc2C)CC1`, for which the max activity was 29.1% [at 10 µM] (inactive).

On to `COc1ccc(-c2nc3c(s2)CN(C(=O)Nc2ccc(Cl)cc2)CC3)cc1OC`, for which the max activity is 10.2% [at 0.16 µM] (inactive).

Take `CCOC(=O)CSC1=Nc2ccccc2C2=NC(CC(=O)NC3CCCCC3)C(=O)N12` (stereo unspecified): the max activity was -18.7% [at 10 µM] (inactive).

`O=C1CCc2cc(S(=O)(=O)NCc3cccs3)cc3c2N1CCC3`: the max activity is 24.5% (inactive).

`O=C1CCc2cc(S(=O)(=O)N3CCCc4ccccc43)cc3c2N1CCC3`: the max activity was -12% [at 0.35 µM] (inactive).

Regarding `O=C1CCc2cc(S(=O)(=O)NCc3ccccc3Cl)cc3c2N1CCC3`, the max activity is 22.6% [at 2.6 µM] (inactive).

Regarding `O=C1CCc2cc(S(=O)(=O)NCCC(c3ccccc3)c3ccccc3)cc3c2N1CCC3`, the max activity was 9.16% (inactive).

As for `O=C1CCc2cc(S(=O)(=O)N3CCC(Cc4ccccc4)CC3)cc3c2N1CCC3`, the max activity is 11.4% [at 1.35 µM] (inactive).

For the molecule `CC1Cc2ccccc2N1S(=O)(=O)c1cc2c3c(c1)CCC(=O)N3CCC2` (stereo unspecified), the max activity was -11.1% [at 0.35 µM] (inactive).

As to `Cc1ccc(C2=NC3(CCN(CC(=O)Nc4c(C)cccc4C)CC3)NC2=O)cc1`, the max activity is 10.4% [at 0.16 µM] (inactive).

As for `COc1ccc2c(c1)NC1(CCN(C(=O)CCC3CCCC3)CC1)c1cccn1-2`, the max activity is 10.2% [at 0.16 µM] (inactive).

With `COc1ccc(C)cc1NC(=O)N1CCc2nc(-c3ccc(C)cc3)sc2C1`, the max activity was -14.6% [at 0.16 µM] (inactive).

Take `CCOc1ccc(CCNc2nc(-c3ccc(OC)cc3)nc3ccccc23)cc1`: the max activity is -9.19% [at 0.35 µM] (inactive).

Turning to `CCc1cc2c(N3CCC(C(N)=O)(N4CCCCC4)CC3)ncnc2s1`, the max activity was -27.2% (inactive).

In the case of `CCOC(=O)CCNC(=O)Nc1ccc(-c2nc(-c3ccccc3)co2)cc1`, the max activity was -13.1% [at 1.35 µM] (inactive).

Turning to `COC(=O)c1ccc(NC(=O)COc2nc(C)nc3ccccc23)cc1`, the max activity is 16% [at 2.6 µM] (inactive).

Turning to `O=C(c1ccco1)N1CCC2(CC1)Nc1cc(F)ccc1-n1cccc12`, the max activity was 7.86% [at 0.16 µM] (inactive).

As for `O=C(c1ccco1)N1CCN(c2nc(-c3ccc(Cl)cc3)nc3ccccc23)CC1`, the max activity was 16.5% [at 0.35 µM] (inactive).

Consider `Cc1ccc2c(c1C)-n1cccc1C1(CCN(C(=O)c3ccc(Cl)cc3)CC1)N2`, for which the max activity is -11.9% [at 0.16 µM] (inactive).

On to `O=C(CC1Nc2c3ccccc3nc(=S)n2C1=O)NCCC1=CCCCC1` (stereo unspecified), for which the max activity is 25.3% [at 0.68 µM] (inactive).

In the case of `Cc1ccc(CSC2=Nc3ccccc3C3=NC(CCC(=O)NCc4ccco4)C(=O)N23)cc1` (stereo unspecified), the max activity was 39.1% (inactive).

Regarding `O=C(CC1N=C2c3ccccc3N=C(SCc3ccccc3F)N2C1=O)NCc1ccco1` (stereo unspecified), the max activity was -17.8% (inactive).

For the molecule `Cc1ccc(CSC2=Nc3ccccc3C3=NC(CC(=O)NCc4ccco4)C(=O)N23)cc1` (stereo unspecified), the max activity is 10.3% [at 0.35 µM] (inactive).

As to `CC(C)(C)c1ccc(CSC2=Nc3ccccc3C3=NC(CCC(=O)NCc4ccco4)C(=O)N23)cc1` (stereo unspecified), the max activity is 15.7% [at 0.16 µM] (inactive).

Take `Cc1nc(OCC(=O)Nc2cccc(Cl)c2)c2ccccc2n1`: the max activity was -6.84% [at 0.35 µM] (inactive).

With `Cc1ccc(C)c(-c2coc(-c3ccc(NC(=O)C(C)(C)C)cc3)n2)c1`, the max activity is 13.3% [at 0.16 µM] (inactive).

Consider `COCCN1CCN(S(=O)(=O)c2ccccc2)Cc2cccnc21`, for which the max activity was 18.1% (inactive).

`CCOC(=O)c1ccccc1NC(=O)COc1nc(C)nc2ccccc12`: the max activity is 26.7% [at 10 µM] (inactive).

In the case of `COc1ccc(C)cc1NC(=O)COc1nc(C)nc2ccccc12`, the max activity was 17.5% [at 0.68 µM] (inactive).

In the case of `COc1ccc(OC)c(NC(=O)COc2nc(C)nc3ccccc23)c1`, the max activity was 27.6% [at 2.6 µM] (inactive).

Regarding `COC(=O)c1ccc(Cl)cc1NC(=O)COc1nc(C)nc2ccccc12`, the max activity was 29% [at 0.16 µM] (inactive).

On to `Cc1cc(C)c(NC(=O)COc2nc(C)nc3ccccc23)c(C)c1`, for which the max activity is -16.7% [at 0.68 µM] (inactive).

As for `CCc1cccc(C)c1NC(=O)COc1nc(C)nc2ccccc12`, the max activity was 13.2% [at 0.68 µM] (inactive).

As for `Cc1nc(OCC(=O)Nc2cccc(Br)c2)c2ccccc2n1`, the max activity was 18% [at 0.35 µM] (inactive).

Regarding `Cc1cc(C)cc(NC(=O)COc2nc(C)nc3ccccc23)c1`, the max activity is -16.7% [at 5 µM] (inactive).

`CCOc1cccc(CC(=O)N2CCC3(CC2)Nc2cc(F)ccc2-n2cccc23)c1OCC`: the max activity is 11.6% [at 0.35 µM] (inactive).

Consider `O=C(NCCc1csc(-c2ccccc2)n1)[C@H]1CSCN1C(=O)Cc1ccc(F)cc1`, for which the max activity was 10.7% [at 10 µM] (inactive).

As for `Cc1ccc(C)c(-c2coc(-c3ccc(NC(=O)NCc4ccc(F)cc4)cc3)n2)c1`, the max activity was -8.97% [at 1.35 µM] (inactive).

Turning to `CCOc1ccc(C(=O)N2CCC3(CC2)Nc2ccc(C)c(C)c2-n2cccc23)cc1`, the max activity is -13.2% (inactive).

For `Cc1cccc(C(=O)Nc2c(C(=O)NCc3ccccn3)[nH]c3ccccc23)c1`, the max activity was 17.8% [at 2.6 µM] (inactive).

As to `CN(C)CCN1CCC2(CCCN(C(=O)C3CCOC3)C2)C1=O` (stereo unspecified), the max activity is 39.4% (inactive).

For `Cc1cccc(-c2nc(Cn3nnc(-c4nc(-c5ccccc5C)no4)c3C)c(C)o2)c1`, the max activity was 5.08% [at 0.35 µM] (inactive).

Turning to `O=C(Nc1ccc(-c2nc(-c3cccc(Br)c3)co2)cc1)c1ccco1`, the max activity was 21.7% (inactive).

Consider `O=C(NCCc1csc(-c2ccccc2)n1)[C@H]1CCCN1C(=O)COc1ccccc1`, for which the max activity was -18.8% (inactive).

In the case of `Cc1nc(OCC(=O)Nc2ccccc2)c2ccccc2n1`, the max activity was 12.4% [at 0.16 µM] (inactive).

Consider `COc1cc(NC(=O)COc2nc(C)nc3ccccc23)cc(OC)c1`, for which the max activity is -12.3% [at 0.35 µM] (inactive).

As to `Cc1nc(OCC(=O)Nc2ccc(F)cc2)c2ccccc2n1`, the max activity was 17.7% [at 10 µM] (inactive).

For `CCc1nc(OCC(=O)NCc2ccc3c(c2)OCO3)c2ccccc2n1`, the max activity was 11.9% [at 0.35 µM] (inactive).

Turning to `COc1ccc(NC(=O)COc2nc(C)nc3ccccc23)cc1`, the max activity is 19.3% [at 0.68 µM] (inactive).

In the case of `Cc1nc(OCC(=O)Nc2ccc(F)cc2F)c2ccccc2n1`, the max activity is -20.9% [at 1.35 µM] (inactive).

Regarding `Cc1nc(OCC(=O)Nc2ccc(Cl)cc2F)c2ccccc2n1`, the max activity is -13% [at 0.16 µM] (inactive).

With `Cc1nc(OCC(=O)Nc2ccc3c(c2)OCO3)c2ccccc2n1`, the max activity is 12.1% [at 5 µM] (inactive).
